# Measured values as given in article PMC8384837, “Expanding the binding specificity for RNA recognition by a PUF domain”.
# Residue numbers refer to the chain shown, from its start.
# What was measured:
# Assay in all cases: yeast three-hybrid, YBZ-1, SC-Leu-His + 0.5 mM 3-AT, 4 days
# Conditions in all cases: tags: N-Gal4 AD-HA kept; label: inside an RPR1-promoter hybrid RNA with tandem MS2 sites; ssRNA
# PUM1 PUF domain R5-GKH = PUM1 PUF domain R5-GKH (Homo sapiens, UniProt Q14671 828-1176, C1007G;R1008K;Q1011H)
# Summary of the method: (§1)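 Pumilio-1 PUF domain libraries, randomized at the three base-contacting residues of each repeat, were co-expressed with matching RNA elements from a centromeric plasmid in strain YBZ-1, which carries a LexA–MS2 coat fusion and a HIS3 reporter. Transformants grew for four days on SC-Leu (input) or on SC-Leu-His + 0.5 mM 3-AT (selection), and the repeat regions were PCR-amplified and Illumina-sequenced. The interaction score is the log change in variant frequency from input to selection. That logarithm is base 2, with a pseudocount of 1 where a variant was absent.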
# PUM1 PUF domain R5-RYT = PUM1 PUF domain R5-RYT (Homo sapiens, UniProt Q14671 828-1176, C1007R;R1008Y;Q1011T)
# Summary of the method: as §1
# PUM1 PUF domain R5-NDG = PUM1 PUF domain R5-NDG (Homo sapiens, UniProt Q14671 828-1176, C1007N;R1008D;Q1011G)
# Summary of the method: as §1
# PUM1 PUF domain R6-MYL = target: T1, PUM1 PUF domain R6-MYL (Homo sapiens, UniProt Q14671 828-1176, N1043M;Q1047L)
# T1 sequence: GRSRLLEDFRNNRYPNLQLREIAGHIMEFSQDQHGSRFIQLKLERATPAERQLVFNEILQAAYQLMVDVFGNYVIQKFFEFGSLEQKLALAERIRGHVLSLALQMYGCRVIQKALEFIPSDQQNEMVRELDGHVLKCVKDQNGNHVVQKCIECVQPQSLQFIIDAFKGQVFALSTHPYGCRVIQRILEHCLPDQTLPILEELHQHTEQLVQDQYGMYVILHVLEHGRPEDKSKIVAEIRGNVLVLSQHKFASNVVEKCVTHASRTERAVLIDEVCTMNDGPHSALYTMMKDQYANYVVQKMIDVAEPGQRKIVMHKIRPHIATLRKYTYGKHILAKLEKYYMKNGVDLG
# Summary of the method: as §1
# PUM1 PUF domain R4-LHW = PUM1 PUF domain R4-LHW (Homo sapiens, UniProt Q14671 828-1176, N971L;Q975W)
# Summary of the method: as §1
# PUM1 PUF domain R6-KFS = target: T2, PUM1 PUF domain R6-KFS (Homo sapiens, UniProt Q14671 828-1176, N1043K;Y1044F;Q1047S)
# T2 sequence: T1 sequence with M216K, Y217F, L220S
# Summary of the method: as §1
# PUM1 PUF domain R8-NWR = PUM1 PUF domain R8-NWR (Homo sapiens, UniProt Q14671 828-1176, Y1123W;Q1126R)
# Summary of the method: as §1
# PUM1 PUF domain R6-LWK = target: T3, PUM1 PUF domain R6-LWK (Homo sapiens, UniProt Q14671 828-1176, N1043L;Y1044W;Q1047K)
# T3 sequence: T1 sequence with M216L, Y217W, L220K
# Summary of the method: as §1
# PUM1 PUF domain R6-VWS = target: T4, PUM1 PUF domain R6-VWS (Homo sapiens, UniProt Q14671 828-1176, N1043V;Y1044W;Q1047S)
# T4 sequence: T1 sequence with M216V, Y217W, L220S
# Summary of the method: as §1
# PUM1 PUF domain R4-EHA = PUM1 PUF domain R4-EHA (Homo sapiens, UniProt Q14671 828-1176, N971E;Q975A)
# Summary of the method: as §1
# PUM1 PUF domain R4-VCA = PUM1 PUF domain R4-VCA (Homo sapiens, UniProt Q14671 828-1176, N971V;H972C;Q975A)
# Summary of the method: as §1
# [1] = target: T5, PUM1 PUF domain R6-SWD R7-NPG (Homo sapiens, UniProt Q14671 828-1176, N1043S;Y1044W;Q1047D;S1079N;N1080P;E1083G)
# T5 sequence: T1 sequence with M216S, Y217W, L220D, S252N, N253P, E256G
# Summary of the method: as §1
# PUM1 PUF domain R8-SWE = PUM1 PUF domain R8-SWE (Homo sapiens, UniProt Q14671 828-1176, N1122S;Y1123W;Q1126E)
# Summary of the method: as §1
# PUM1 PUF domain R3-RAA = PUM1 PUF domain R3-RAA (Homo sapiens, UniProt Q14671 828-1176, C935R;R936A;Q939A)
# Summary of the method: as §1
# PUM1 PUF domain R5-NAR = PUM1 PUF domain R5-NAR (Homo sapiens, UniProt Q14671 828-1176, C1007N;R1008A;Q1011R)
# Summary of the method: as §1
# PUM1 PUF domain R5-KTC = PUM1 PUF domain R5-KTC (Homo sapiens, UniProt Q14671 828-1176, C1007K;R1008T;Q1011C)
# Summary of the method: as §1
# PUM1 PUF domain R5-KHI = PUM1 PUF domain R5-KHI (Homo sapiens, UniProt Q14671 828-1176, C1007K;R1008H;Q1011I)
# Summary of the method: as §1
sequence,measurement,setting,value
GGCUAGAACUAGUGGAUCCCCCGGCGCCCGGCGGCUCGAGCCCGGGUAAGUGUUAAUAGUCUGCAUGCCGCCGGGCGCCAUGCCUGCAGGUCGACUCUAGAAAACAUG,binding signal,PUM1 PUF domain R5-GKH,3.15 log2 enrichment (interaction score)
same,binding signal,PUM1 PUF domain R5-RYT,3.93 log2 enrichment (interaction score)
same,binding signal,PUM1 PUF domain R5-NDG,3.34 log2 enrichment (interaction score)
GGCUAGAACUAGUGGAUCCCCCGGCGCCCGGCGGCUCGAGCCCGGGUAAGUGUAAAUAGUCUGCAUGCCGCCGGGCGCCAUGCCUGCAGGUCGACUCUAGAAAACAUG,binding signal,PUM1 PUF domain R5-RYT,1.24 log2 enrichment (interaction score)
same,binding signal,PUM1 PUF domain R6-MYL,4.67 log2 enrichment (interaction score)
same,binding signal,PUM1 PUF domain R4-LHW,3.75 log2 enrichment (interaction score)
same,binding signal,PUM1 PUF domain R6-KFS,3.11 log2 enrichment (interaction score)
same,binding signal,PUM1 PUF domain R8-NWR,2.23 log2 enrichment (interaction score)
same,binding signal,PUM1 PUF domain R6-LWK,5.88 log2 enrichment (interaction score)
same,binding signal,PUM1 PUF domain R6-VWS,2.66 log2 enrichment (interaction score)
GGCUAGAACUAGUGGAUCCCCCGGCGCCCGGCGGCUCGAGCCCGGGUAAGUGUAUAUAGUCUGCAUGCCGCCGGGCGCCAUGCCUGCAGGUCGACUCUAGAAAACAUG,binding signal,PUM1 PUF domain R4-EHA,2.96 log2 enrichment (interaction score)
same,binding signal,PUM1 PUF domain R4-VCA,2.82 log2 enrichment (interaction score)
GGCUAGAACUAGUGGAUCCCCCGGCGCCCGGCGGCUCGAGCCCGGGUAAGUUGAAAUAGUCUGCAUGCCGCCGGGCGCCAUGCCUGCAGGUCGACUCUAGAAAACAUG,binding signal,[1],5.9 log2 enrichment (interaction score)
GGCUAGAACUAGUGGAUCCCCCGGCGCCCGGCGGCUCGAGCCCGGGUAAGCGUAAAUAGUCUGCAUGCCGCCGGGCGCCAUGCCUGCAGGUCGACUCUAGAAAACAUG,binding signal,PUM1 PUF domain R8-SWE,2.43 log2 enrichment (interaction score)
same,binding signal,PUM1 PUF domain R8-NWR,3.79 log2 enrichment (interaction score)
GGCUAGAACUAGUGGAUCCCCCGGCGCCCGGCGGCUCGAGCCCGGGUAAGUGUAAUUAGUCUGCAUGCCGCCGGGCGCCAUGCCUGCAGGUCGACUCUAGAAAACAUG,binding signal,PUM1 PUF domain R3-RAA,3.66 log2 enrichment (interaction score)
GGCUAGAACUAGUGGAUCCCCCGGCGCCCGGCGGCUCGAGCCCGGGUAAGUGUCAAUAGUCUGCAUGCCGCCGGGCGCCAUGCCUGCAGGUCGACUCUAGAAAACAUG,binding signal,PUM1 PUF domain R5-NAR,4.29 log2 enrichment (interaction score)
same,binding signal,PUM1 PUF domain R5-KTC,4.69 log2 enrichment (interaction score)
GGCUAGAACUAGUGGAUCCCCCGGCGCCCGGCGGCUCGAGCCCGGGUAAGUGAAAAUAGUCUGCAUGCCGCCGGGCGCCAUGCCUGCAGGUCGACUCUAGAAAACAUG,binding signal,PUM1 PUF domain R6-VWS,7.2 log2 enrichment (interaction score)
GGCUAGAACUAGUGGAUCCCCCGGCGCCCGGCGGCUCGAGCCCGGGUAAGUGUGAAUAGUCUGCAUGCCGCCGGGCGCCAUGCCUGCAGGUCGACUCUAGAAAACAUG,binding signal,PUM1 PUF domain R5-KHI,4.47 log2 enrichment (interaction score)
